In paper PMC4336329 (PLoS ONE, 2015):
Screen size: about 310,000 compounds; about 14,000 (4.5%) showed an effect of 50% or more. Effects have a minus sign here. Many of the other results were omitted from the sample, so strong results are more common in it than they were.

target: human ether-à-go-go-related gene (hERG) potassium channel (human, UniProt Q12809); experiment: primary screen, population patch clamp on CHO cells stably expressing hERG; higher = less effect of the substance
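Note: peak tail current of the secondary pulse compared with the same well before compound.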

Chain of human ether-à-go-go-related gene (hERG) potassium channel (Q12809 whole entry, looked up): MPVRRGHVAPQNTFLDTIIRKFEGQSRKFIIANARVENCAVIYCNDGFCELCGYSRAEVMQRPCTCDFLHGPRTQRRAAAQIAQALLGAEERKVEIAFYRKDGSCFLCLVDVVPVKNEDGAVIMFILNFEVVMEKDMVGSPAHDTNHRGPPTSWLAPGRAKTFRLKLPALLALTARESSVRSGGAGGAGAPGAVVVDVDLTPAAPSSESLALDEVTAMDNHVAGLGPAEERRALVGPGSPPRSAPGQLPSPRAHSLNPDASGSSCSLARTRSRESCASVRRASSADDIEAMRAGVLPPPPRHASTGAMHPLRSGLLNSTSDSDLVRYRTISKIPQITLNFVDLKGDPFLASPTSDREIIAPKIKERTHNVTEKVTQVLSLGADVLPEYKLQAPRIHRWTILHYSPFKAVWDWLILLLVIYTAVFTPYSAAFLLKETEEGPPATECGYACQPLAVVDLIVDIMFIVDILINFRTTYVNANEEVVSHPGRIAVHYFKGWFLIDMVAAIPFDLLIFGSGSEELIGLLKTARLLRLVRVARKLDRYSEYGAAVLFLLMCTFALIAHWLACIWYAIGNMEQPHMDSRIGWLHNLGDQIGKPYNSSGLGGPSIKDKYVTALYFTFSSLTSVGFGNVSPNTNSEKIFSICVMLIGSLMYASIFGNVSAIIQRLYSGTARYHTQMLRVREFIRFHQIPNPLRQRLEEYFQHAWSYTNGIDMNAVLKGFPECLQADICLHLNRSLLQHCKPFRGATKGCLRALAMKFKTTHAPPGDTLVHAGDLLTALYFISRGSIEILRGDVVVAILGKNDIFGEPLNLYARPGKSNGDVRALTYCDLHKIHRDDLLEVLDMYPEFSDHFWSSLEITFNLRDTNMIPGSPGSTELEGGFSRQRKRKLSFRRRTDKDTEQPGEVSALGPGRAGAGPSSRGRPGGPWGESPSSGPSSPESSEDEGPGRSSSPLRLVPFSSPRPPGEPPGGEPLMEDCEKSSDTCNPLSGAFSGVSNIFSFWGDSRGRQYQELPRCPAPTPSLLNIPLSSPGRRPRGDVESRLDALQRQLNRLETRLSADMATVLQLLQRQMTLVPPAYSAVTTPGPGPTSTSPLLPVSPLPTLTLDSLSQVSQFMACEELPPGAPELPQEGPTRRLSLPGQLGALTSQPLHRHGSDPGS

| Structure (SMILES) | hERG current change (%, negative = inhibition) at 10uM |
| --- | --- |
| COc1cccc(-c2nc(C#N)c(N3CCN(C(=O)c4ccco4)CC3)o2)c1 | -35.1% |
| Cc1ccc(-n2c(=O)[nH]c3cc(C(=O)NC4CCN(Cc5ccccc5)CC4)ccc3c2=O)cc1 | 11.2% |
| COc1ccc2c(c1)c(=O)c(C(=O)c1ccccc1)cn2Cc1ccccc1 | -71.8% |
| Cc1ccc(NC(=O)COC(=O)C2CC3C=CC2C3)cc1S(=O)(=O)N1CCCCC1 (centres unmarked) | -7.32% |
| Cc1ccc(Nc2ncnc(N)n2)cc1 | 9.24% |
| c1ccc(-n2nnnc2SCc2ccccn2)cc1 | 7.26% |
| O=C(CO/N=C/c1ccc(OC(F)F)cc1)NC1CCCC1 | -49% |
| O=c1c2ccccc2ncn1C1CCCCC1 | -19.4% |
| COc1ccc(C(CNC(=O)c2ccc(Cl)c(NC(=O)c3cccs3)c2)N2CCCC2)cc1 (centres unmarked) | -70.9% |
| CN1CCN(S(=O)(=O)c2cccc(C(=O)N(C)C(c3ccccc3)c3ccccc3)c2)CC1 | -4.72% |
| CCn1c(Cc2ccccc2)nnc1SCC(=O)Nc1ccc(N2CCOCC2)c(Cl)c1 | -5.94% |
| O=C(CNc1cccc(S(=O)(=O)N2CCOCC2)c1)Nc1ccc(C(F)(F)F)cc1 | -44.2% |
| Cc1cc(C(=O)CSc2ncccn2)c(C)n1-c1cccc(F)c1 | -5.48% |
| Cc1cccc(NC(=S)N(CCN(C)C)Cc2cc3cc(C)ccc3[nH]c2=O)c1 | -16.5% |
| CSCCC(NC(=O)c1ccco1)C(=O)N1CC=C(c2ccccc2)CC1 (centres unmarked) | -48% |
| CCCCCCOC(=O)C(C#N)c1nc2ccccc2nc1N1CCCCC1 (centres unmarked) | 1.37% |
| O=c1[nH]n2c(=O)c3c([nH]c2c1N=Nc1cccc(Cl)c1)CCCC3 | 3.75% |
| Cc1ccc(-n2ncc3c(=O)[nH]c(SCC(=O)N4CCN(c5ccccc5)CC4)nc32)cc1 | 3.28% |
| CCNC(=O)c1sc2cc(C)ccc2c1Cl | -3.25% |
| Cc1nc2ccccn2c1CN(C)C(=O)C1CCC(=O)N(CCc2cccc(F)c2)C1 (centres unmarked) | -75.6% |
| COc1ccc2c(C)c(CC(=O)N3C[C@H]4C[C@@H](C3)c3cccc(=O)n3C4)c(=O)oc2c1C | -3.48% |
| CCOc1ccc(N(CC(=O)Nc2ccc(OC)cc2)S(=O)(=O)c2c(C)[nH]c(=O)[nH]c2=O)cc1 | 1.99% |
| CCOc1cc(/C=N/NC(=O)CSc2cccc3cccnc23)ccc1O | 9.6% |
| COc1ccccc1NS(=O)(=O)c1cccc(C(=O)NCC2(N(C)C)CCCCC2)c1 | -22.2% |

| Structure (SMILES) | hERG current change (%, negative = inhibition) at 10uM |
| --- | --- |
| O=C(CN1CCOCC1)N1N=C(c2cccs2)CC1c1cccs1 (centres unmarked) | 18.9% |
| CCn1c(SC/C=C/c2ccccc2)nnc1-c1cnccn1 | -14.7% |
| CCN(CC)CCNC(=O)c1cc(Sc2nnc(C)s2)nc2ccccc12 | -45.3% |
| CSc1ccccc1C(=O)N1CCOCC1 | 20% |
| CCOc1cc(C(=O)N2CCC(CC3CC(c4cccc(Br)c4)=NO3)(C(=O)NCC3CCCCC3)CC2)cc(OCC)c1OCC (centres unmarked) | 4.14% |
| CC1=C(C)CS(=O)N(S(=O)(=O)c2ccccc2)C1 (centres unmarked) | -16.3% |
| Cc1ccc(SC/C(O)=C(\C#N)c2nc3ccccc3s2)cc1 | 29.9% |
| O=C(NCc1ccncc1)/C(=C/c1cccc([N+](=O)[O-])c1)NC(=O)c1ccccc1 | -71% |
| COCCN1CC(C(=O)NCc2ncccc2C)CCC1=O (centres unmarked) | 22.6% |
| COc1ccc(OC)c(S(=O)(=O)N2CCC3(CC2)CC(=O)c2ccccc2O3)c1 | -47.1% |
| N#Cc1ccc(OCC(O)CN2CCN(C(c3ccccc3)c3ccccc3)CC2)cc1 (centres unmarked) | -72.1% |
| CC(C)c1ccc2nc(NC(=O)C3CC3)sc2c1 | -55% |
| O=P(COCCO)(c1ccccc1)c1ccccc1 | -4.96% |
| CC(C)C(c1nnnn1Cc1cccs1)N1CCN(C2CCCC2)CC1 (centres unmarked) | -30.9% |
| CC1CCc2c(C(=O)NCc3ccco3)csc2C1 (centres unmarked) | -8.96% |
| c1ccc2c(C3=NNC(=NC4CC4)SC3)c[nH]c2c1 | -20.1% |
| Cc1ccc(S(=O)(=O)N2CCCOC2CNC(=O)C(=O)NCc2ccc3c(c2)OCO3)cc1 (centres unmarked) | -13.4% |
| O=C(CSc1nc(N2CCOCC2)nc(N2CCOCC2)n1)Nc1ccccc1F | 19.2% |
| COc1cc(OC)c(NC(=O)c2cncn2-c2ccc(F)cc2)cc1Cl | -19.7% |
| COc1ccc(CCC(=O)NCCS(=O)(=O)N2CCN(c3ccccc3OC)CC2)cc1 | -8.87% |
| C#Cc1ccc(CN2CCCC(C(=O)Nc3ccccc3Oc3cccnc3)C2)cc1 (centres unmarked) | -58.5% |
| COc1ccccc1CNCC(O)(c1ccc(F)cc1)c1ccc(F)cc1 | -68% |
| C/C(CC(=O)NC1CCCCC1)=N\NC(=O)COc1ccc(C)cc1Br | -22.8% |
| O=C1c2ccccc2C(=O)C12OC2c1ccc(Cl)cc1Cl (centres unmarked) | 4.07% |

| Structure (SMILES) | hERG current change (%, negative = inhibition) at 10uM |
| --- | --- |
| Cc1ccc(NCC(=O)N/N=C/c2c[nH]c3ccccc23)cc1 | 11.4% |
| Cc1c(C(=O)NCC(c2ccco2)N(C)C)oc2c(Cl)cccc12 (centres unmarked) | -36.9% |
| O=S(=O)(Nc1ccc2c(c1)OCO2)c1ccc(Br)s1 | -18.1% |
| COc1ccc(Cl)cc1NC(=O)CN(C)C(=O)CCC(=O)c1cc(C)sc1C | -29.5% |
| OC(COCc1cccs1)CN1CCN(c2cccc(C(F)(F)F)c2)CC1 (centres unmarked) | -69.6% |
| Cc1nn(CC(=O)Nc2ccc3c(c2)nc(CN2CCCC2)n3C)c(=O)c2ccccc12 | -13.4% |
| CCOC(=O)N1CCN(CC(=O)Nc2cc3c(cc2C(C)=O)OCO3)CC1 | -1.3% |
| O=C(NCCCC1CCCC1)C1CCC(=O)N(Cc2cccc(F)c2)C1 (centres unmarked) | -15.2% |
| CC(=O)c1cccc(NC(=O)C2CCCN(S(C)(=O)=O)C2)c1 (centres unmarked) | 8.02% |
| O=C(COC(=O)C1CC(=O)N(Cc2ccccc2)C1)Nc1ccc(Cl)cc1F (centres unmarked) | 48% |
| COc1ccc(OC)c(NC(=S)NCc2cccs2)c1 | -18.3% |
| CCOc1ncccc1C(=O)Nc1ccc(F)c(Cl)c1 | 24.1% |
| Cc1ccccc1Nc1nnc(C)c(=O)[nH]1 | -11.3% |
| Cc1ccc(-c2nnc(N3CCN(C(=O)COc4cccc(C)c4)CC3)c3ccccc23)cc1 | -54.6% |
| CCOC(=O)CN1C(=O)Nc2ccc(Br)cc2C1c1ccccc1 (centres unmarked) | -56.7% |
| CCN1CCN(C(=O)Cn2ncc3c2-c2ccccc2OC3)CC1 | -10.1% |
| CCN1CCN(CCNC(=O)CCCn2nc(C)c3c(C)n(-c4ccc(C)cc4)nc3c2=O)CC1 | 0.678% |
| CCOC(=O)C1CCN(c2ccc([N+](=O)[O-])c(C(C)=O)c2)CC1 | -11.8% |
| Cl.N=c1n(CCN2CCOCC2)c2ccccc2n1CC(O)COc1ccccc1 (centres unmarked) | -39.3% |
| O=C(COC(=O)C12CC3CC(CC(Cl)(C3)C1)C2)Nc1ccc2[nH]c(=O)[nH]c2c1 | 11.5% |
| Cc1cc(=O)oc2cc(Oc3ccc([N+](=O)[O-])cc3[N+](=O)[O-])ccc12 | -64.4% |
| CC(C)C(NC(=O)c1ccccc1)C(=O)OCC(=O)N1CCN(c2ccccc2)CC1 (centres unmarked) | -2.47% |
| COc1ccc(N2CCN(C(=O)C(=O)c3c(C)[nH]c4ccccc34)CC2)cc1 | -14.1% |
| COCCCN(Cc1ccco1)C(=O)Cn1ncc2c(=O)oc3ccc(C)cc3c21 | -49.6% |

| Structure (SMILES) | hERG current change (%, negative = inhibition) at 10uM |
| --- | --- |
| Cc1nc(NCc2ccc(S(N)(=O)=O)cc2)c2c(C)c(C)sc2n1 | 2.83% |
| COc1ccc(/C=C(\C#N)C(=O)Nc2cc(S(=O)(=O)N3CCCCC3)ccc2N2CCCCC2)cc1 | 6.92% |
| O=C(Nc1cccc(Cl)c1)c1ccc(NCC2CCCO2)c([N+](=O)[O-])c1 (centres unmarked) | -2.53% |
| CO/N=C(\N)c1nonc1N | 0.407% |
| Cc1ccc(S(=O)(=O)N(Cc2cccc(Cl)c2)C(=O)N2CCN(C)CC2)cc1 | 9.85% |
| Cc1nnc(SCC(=O)Nc2nc(-c3ccccc3)cs2)n1N | 2.68% |
| CN1C(=O)NC(c2ccccc2)(C(F)(F)F)S/C1=C(/C#N)c1nnc(N2CCOCC2)n1-c1ccccc1 (centres unmarked) | -30.3% |
| C=CCn1c(O)c(C(CC)=Nc2ccc3c(c2)CCC3)c(=O)[nH]c1=O | 1.65% |
| COCCN1C=C2C(=O)C(C)(OC(=O)C3CCCC3)C(=O)C=C2C=C1c1ccsc1 (centres unmarked) | -6.22% |
| CSCCC(NC(=O)c1ccccc1Cl)C(=O)NC1CCN(Cc2ccccc2)CC1 (centres unmarked) | -50.1% |
| O=C(COc1ccc(-n2cnnn2)cc1)NCCc1ccc(F)cc1 | -51.5% |
| CC(C)C[C@H]1CN=C(Nc2ccccc2)N1CCC1CCCCC1 | -61.5% |
| C=C1C(C(=O)N2CCOCC2)C1C(=O)N1CCOCC1 (centres unmarked) | 5.16% |
| COc1ccc(N2CCN(CC(O)COc3c(OC)cccc3OC)CC2)cc1.Cl (centres unmarked) | -35.3% |
| O=C(CCCCn1c(=O)[nH]c2ccsc2c1=O)NCC1CCCO1 (centres unmarked) | 4.17% |
| N#CC(C#N)=Cc1cc2ccccc2nc1N1CCCCC1 | 2.22% |
| COc1cc(/C=N/n2c(C)nc3ccccc3c2=O)ccc1O | 4.55% |
| CS(=O)(=O)Nc1ccc(C2=NN(S(C)(=O)=O)C(c3ccccc3)C2)cc1 (centres unmarked) | -73.6% |
| CC(=O)Nc1ccc(S(=O)(=O)N(C)CC(=O)OCC(=O)Nc2ccc3c(c2)OCO3)cc1 | 9.31% |
| CCOc1cccc2cc(-c3csc(NC(=O)CCC(=O)NCCN4CCCCC4C)n3)c(=O)oc12 (centres unmarked) | -34.9% |
| COc1ccc(CN2CCCC(C(=O)c3cccc(OC(C)C)c3)C2)cc1Cn1cccn1 (centres unmarked) | -69.9% |
| O=C1c2ccccc2NC(c2cccc(F)c2)N1Cc1ccccc1 (centres unmarked) | -71.1% |
| COc1ccc(/C=C(/NC(=O)c2ccccc2)C(=O)N2CCC(C)CC2)cc1 | -38.4% |
